This note sets out measurements from PubChem BioAssay (NCI).

Some test systems named below: K-562 leukemia; MALME-3M melanoma; MDA-MB-231 breast; RXF 393 renal; SF-268 CNS; SF-295 CNS; SF-539 CNS; UACC-257 melanoma; M14 melanoma; HCT-15 colon; HT29 colon; SNB-75 CNS; SNB-19 CNS; U251 CNS; SK-MEL-5 melanoma; UACC-62 melanoma; LOX IMVI melanoma; SK-MEL-28 melanoma; SK-MEL-2 melanoma.
Holding throughout (assay): NCI-60 one-dose screen, 48 h (100 = growth as untreated, 0 = no growth, -100 = all killed)
Common to all, as to conditions: 10 µM unless noted

Each structure is given as a SMILES string. About 83,000 compounds went through this panel and 20% of them were active in at least one assay; those are over-represented in the sample as a whole.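 Single-dose data. Exposure time 48 hours. Values below 10 considered active.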 Values without a mark were called inactive. Activity calls are given as the source filed them.

For `[O-]/[N+](=C\C=C\c1ccccc1)c1ccccc1`, the growth in the test on K-562 leukemia was 98.1%; in the test on MALME-3M melanoma, 158%; in the test on MDA-MB-231 breast, 102%; in the test with RXF 393 renal, 405%; with SF-268 CNS, 101%; with SF-295 CNS it was 102%. The growth in the test with SF-539 CNS is 103%; with UACC-257 melanoma, 127%; in the test with M14 melanoma it was 115%; with HCT-15 colon, 104%; in the test on HT29 colon, 102%; in the test on SNB-75 CNS it was 91.8%. Further, the growth is 96.8% in the test on SNB-19 CNS; 98.8% with U251 CNS; 102% in the test with SK-MEL-5 melanoma; 93.8% in the test with UACC-62 melanoma; 96.8% in the test with LOX IMVI melanoma; 110% with SK-MEL-28 melanoma. Also, the growth with SK-MEL-2 melanoma was 100%.
Regarding `N#Cc1ccc(NC(=O)Nc2ccc(Oc3ccc(NC(=O)Nc4ccc(C#N)cc4)cc3)cc2)cc1`, the growth was 0.451% (active) with K-562 leukemia; 54.4% in the test on MALME-3M melanoma; 53.5% in the test on MDA-MB-231 breast; 83.2% in the test on RXF 393 renal; 42.1% in the test on SF-268 CNS; 23.7% with SF-295 CNS. Moreover, the growth in the test with SF-539 CNS is 71%; in the test with UACC-257 melanoma, 37%; in the test on M14 melanoma, 26.2%; in the test with HCT-15 colon, 32.1%; with HT29 colon it was 37.4%; in the test with SNB-75 CNS, 70.1%. The growth with SNB-19 CNS was 30.7%; in the test with U251 CNS it was 27.7%; in the test on SK-MEL-5 melanoma, 31.2%; in the test on UACC-62 melanoma it was 11.2%; in the test with LOX IMVI melanoma, 35.4%; in the test on SK-MEL-28 melanoma it was 51%. Besides, in the test with SK-MEL-2 melanoma, the growth was -19.6% (active).
Regarding `O=C(C=C=Nc1ccccc1)C(=O)N=C=Cc1ccccc1`, the growth in the test on K-562 leukemia was -18.8% (active); with MALME-3M melanoma, -20.9% (active); with MDA-MB-231 breast, 94.6%; in the test on RXF 393 renal, -46% (active); with SF-268 CNS it was 69.1%; in the test on SF-295 CNS, 99.3%. The growth was 85.1% with SF-539 CNS; 43.3% with UACC-257 melanoma; 44.2% in the test on M14 melanoma; 11.4% in the test with HCT-15 colon; 52.1% in the test on HT29 colon; 75.8% with SNB-75 CNS. For the same compound, the growth is 92.3% with SNB-19 CNS; 83.7% in the test with U251 CNS; 74.3% in the test with SK-MEL-5 melanoma; 67% in the test with UACC-62 melanoma; -47.5% (active) with LOX IMVI melanoma; 68.2% in the test with SK-MEL-28 melanoma. The growth in the test with SK-MEL-2 melanoma was 49.2%.
With `NC(=O)N/N=C/c1ccc(Br)o1`, the growth with K-562 leukemia was 104%; with MALME-3M melanoma, 106%; in the test with MDA-MB-231 breast, 99%; in the test with RXF 393 renal, 112%; in the test with SF-268 CNS it was 99.6%; in the test with SF-295 CNS, 103%. The growth was 101% in the test on SF-539 CNS; 105% in the test on UACC-257 melanoma; 101% with M14 melanoma; 96.1% in the test on HCT-15 colon; 102% in the test with HT29 colon; 105% in the test with SNB-75 CNS. The growth in the test on SNB-19 CNS is 111%; with U251 CNS, 106%; in the test on SK-MEL-5 melanoma, 101%; in the test on UACC-62 melanoma, 104%; in the test on LOX IMVI melanoma, 94.2%; in the test on SK-MEL-28 melanoma, 105%. The growth in the test with SK-MEL-2 melanoma was 99.6%.
Turning to `CC1=C(C(=O)Nc2ccccc2)C(c2ccc3c(c2)OCCO3)NC(=O)N1` (configuration not stated), the growth with K-562 leukemia is 98.5%; with MALME-3M melanoma it was 96.9%; with MDA-MB-231 breast it was 118%; in the test on RXF 393 renal, 116%; with SF-268 CNS, 100%; in the test with SF-295 CNS, 114%. Besides, the growth with SF-539 CNS was 100%; in the test with UACC-257 melanoma it was 102%; in the test with M14 melanoma it was 103%; with HCT-15 colon, 106%; with HT29 colon, 108%; in the test with SNB-75 CNS, 102%. For the same compound, the growth is 99.6% with SNB-19 CNS; 105% in the test with U251 CNS; 101% in the test on SK-MEL-5 melanoma; 101% in the test with UACC-62 melanoma; 94.7% in the test on LOX IMVI melanoma; 111% in the test with SK-MEL-28 melanoma. Besides, the growth in the test with SK-MEL-2 melanoma was 125%.
Turning to `Cc1c(NCc2nnc3n(Cc4ccccc4)c(=O)c4c5c(sc4n23)CCCC5)c(=O)n(-c2ccccc2)n1C`, the growth in the test with K-562 leukemia was 53.5%; with MALME-3M melanoma, 113%; in the test with MDA-MB-231 breast it was 96.5%; with RXF 393 renal it was 84.5%; in the test with SF-268 CNS, 74.1%; with SF-295 CNS it was 67.2%. The growth was 103% in the test with SF-539 CNS; 80.9% with UACC-257 melanoma; 83.2% in the test with M14 melanoma; 94.6% in the test with HCT-15 colon; 77.2% with HT29 colon; 98% in the test with SNB-75 CNS. For the same compound, the growth is 79.9% in the test with SNB-19 CNS; 97.6% in the test on U251 CNS; 81% in the test with SK-MEL-5 melanoma; 80% with UACC-62 melanoma; 91.6% in the test on LOX IMVI melanoma; 103% in the test with SK-MEL-28 melanoma. The growth with SK-MEL-2 melanoma was 97.1%.
With `Cc1cc(C)n(C(=O)c2nn(-c3ccc(Cl)cc3)cc2O)n1`, the growth with K-562 leukemia was 6.26% (active); in the test with MALME-3M melanoma it was 117%; in the test with MDA-MB-231 breast, 77.4%; in the test on RXF 393 renal, 39.1%; in the test on SF-268 CNS, 39.9%; in the test on SF-295 CNS, -4.15% (active). In addition, the growth in the test on SF-539 CNS is 39.1%; in the test with UACC-257 melanoma, 82.5%; with M14 melanoma it was 45.7%; in the test with HCT-15 colon, 50.2%; in the test on HT29 colon, 97.7%; with SNB-75 CNS, 29.8%. Moreover, the growth in the test on SNB-19 CNS was 26.3%; in the test on U251 CNS, 19.4%; in the test on SK-MEL-5 melanoma, 79.3%; in the test on UACC-62 melanoma it was 52.9%; with LOX IMVI melanoma, 41.4%; in the test on SK-MEL-28 melanoma, 71.7%. Further, the growth in the test with SK-MEL-2 melanoma was 88.3%.
As for `O=C(Nc1ccc(Nc2ccncc2)cc1)c1ccc(Nc2ccnc3ccc([N+](=O)[O-])cc23)cc1[N+](=O)[O-]`, the growth is 107% in the test with K-562 leukemia; -49.8% (active) in the test on MALME-3M melanoma; 94.9% with MDA-MB-231 breast; 35.9% in the test with RXF 393 renal; -11.6% (active) with SF-268 CNS; 19.4% with SF-295 CNS. Also, the growth was 53.3% with SF-539 CNS; 70.9% with UACC-257 melanoma; 92.7% in the test on M14 melanoma; 86.7% in the test on HCT-15 colon; 103% in the test with HT29 colon; 85.8% in the test with SNB-75 CNS. In addition, the growth is 29.6% in the test on SNB-19 CNS; -46.1% (active) in the test with U251 CNS; 103% with SK-MEL-5 melanoma; 91.1% with UACC-62 melanoma; 21.1% in the test on LOX IMVI melanoma; 54.6% with SK-MEL-28 melanoma. Moreover, the growth in the test with SK-MEL-2 melanoma was 82.2%.
